Compounds without any hit were thinned out: in the full panel of roughly 83,000, 20% have a hit.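 Cells were grown in 96-well plates and exposed to the test compound at a single concentration for 48 hours; results are reported as percent growth, with values below 10 considered active.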 Values without a mark were called inactive. Calls of active or inactive are those of the source.
Experiments:
Test in all cases: NCI-60 one-dose screen, 48 h (100 = growth as untreated, 0 = no growth, -100 = all killed)
Settings in all cases: 10 µM unless noted
HCT-15 colon = tested on: HCT-15 colon
HT29 colon = tested on: HT29 colon
SNB-75 CNS = tested on: SNB-75 CNS
SNB-19 CNS = tested on: SNB-19 CNS
U251 CNS = tested on: U251 CNS
PC-3 prostate = tested on: PC-3 prostate
SK-MEL-5 melanoma = tested on: SK-MEL-5 melanoma
UACC-62 melanoma = tested on: UACC-62 melanoma
LOX IMVI melanoma = tested on: LOX IMVI melanoma
SK-MEL-28 melanoma = tested on: SK-MEL-28 melanoma

Compound | growth (HCT-15 colon) | growth (HT29 colon) | growth (SNB-75 CNS) | growth (SNB-19 CNS) | growth (U251 CNS) | growth (PC-3 prostate) | growth (SK-MEL-5 melanoma) | growth (UACC-62 melanoma) | growth (LOX IMVI melanoma) | growth (SK-MEL-28 melanoma)
CCCC(=O)NC(c1cccnc1)c1cc(C(C)(C)C)c2cccnc2c1O (stereo not given) | 35.4% | 34% | 37.4% | 31.6% | 18.6% | 44.1% | -15.4% (active) | 7.53% (active) | 20.3% | 24.6%
COc1ccc(-c2nc3ccc(-c4nnc(SCC(=O)Nc5ccc(C(=O)/C=C/c6ccc(Cl)cc6)cc5)o4)cc3[nH]2)cc1 | 86.1% | 104% | 94.7% | 108% | 94.3% | 94.9% | 98.9% | 94% | -29.9% (active) | 101%
COc1ccc(C(=O)Nc2ncc(Cc3ccccc3Cl)s2)cc1 | 9.87% (active) | -16.6% (active) | 28.8% | 23.7% | 14.6% | 29.7% | 2.6% (active) | 35.7% | 1.15% (active) | 64%
N#Cc1cnc2ccc(-c3cnc4[nH]ncc4c3)cc2c1N1CCc2cc(F)c(Cl)cc21 | 3.32% (active) | 2.58% (active) | -9.27% (active) | 14.2% | 20.5% | 6.58% (active) | -37.2% (active) | -18.5% (active) | -9.51% (active) | 31.3%
CNC(=O)c1cc(N2CCc3cc(NC(=O)Nc4ccc(Cl)c(C(F)(F)F)c4)ccc32)ccn1 | 28% | 61.2% | 93.3% | 61.4% | 52.4% | 29% | 46.6% | 51.8% | 64.7% | 66.9%
COc1ccc(/C=N/NC(=O)c2cn(C3CC3)c3c(OC)c(N4CC5CCCNC5C4)c(F)cc3c2=O)cc1 (stereo not given) | 47.6% | 32.4% | 93.1% | 96.6% | 89.4% | 75.1% | 87.1% | 100% | 19.6% | 92.8%
O=C(CCC(=O)N1CCOCC1)OCCCCCCSc1ccc([N+](=O)[O-])c2nonc12 | -67.4% (active) | -34.2% (active) | 36.4% | 25.1% | -29.8% (active) | 2.96% (active) | 27.9% | -64.6% (active) | -82.2% (active) | -36.9% (active)
COc1ccc(-c2cc(-c3ccc(Cl)cc3)c(C#N)c(=O)n2Cc2ccc(C(=O)O)cc2)cc1 | 79% | 117% | 3.46% (active) | 90.1% | 84.3% | 68.9% | 87.2% | 18.4% | 75.7% | 60.7%
COc1cc(/C=C2\C(=O)Nc3ccccc32)ccc1OCc1ccc(F)cc1 | 101% | 105% | 106% | 99.3% | 106% | 101% | 102% | 92.7% | 97.3% | 110%
C#Cc1nc(C(C)=O)cs1 | 99.4% | 110% | 85.5% | 102% | 102% | 98.4% | 104% | 94.3% | 94.7% | 106%
Cn1ccnc1C(=O)/C=C/c1ccc(CNC(=O)c2ccc(S(F)(F)(F)(F)F)cc2)cc1 | -5.91% (active) | 10.4% | 57.6% | 3.58% (active) | 8.6% (active) | 26.4% | 61.3% | 31.2% | -80.3% (active) | 82.4%
COc1cc(-c2nc3sccn3c2-c2ccnc(S(C)(=O)=O)n2)ccc1F | 77.9% | 116% | 76.1% | 92% | 99.1% | 105% | 96.5% | 81.3% | 102% | 97.7%
Cn1ccnc1C(=O)/C=C/c1ccc(CNC(=O)c2c(F)c(F)c(F)c(F)c2F)cc1 | 11.8% | 14.7% | 96.3% | 42.2% | 45.6% | 35.2% | 75.7% | 54.9% | -66.4% (active) | 90.8%
COc1ccccc1-n1cc(C#N)c(N)c1C(=O)c1ccc(C)cc1 | 47.1% | 73.7% | 82% | 77.1% | 79.4% | 74.5% | 92% | 22.2% | 80.1% | 73.9%
COc1ccc2c(c1)c(CC(=O)[Se]CCC#N)c(C)n2C(=O)c1ccc(Cl)cc1 | -64.7% (active) | -31.2% (active) | -30.1% (active) | -45.2% (active) | 1.11% (active) | 17.4% | -73.4% (active) | 41.3% | -50.4% (active) | -1.32% (active)
O=C(CSc1nc2ccccc2c(=O)n1-c1ccc(Cl)cc1)N/N=C/c1ccc(N2CCCCC2)cc1 | 67.8% | 60.9% | 79.9% | 43.2% | 50.6% | 78.6% | 97.9% | 73.5% | 43.5% | 84.8%
COc1cc2oc(-c3cccc(NC(=O)c4cc(N)ccc4Cl)c3)cc(=O)c2c(OC)c1OC | 85.7% | 110% | 101% | 100% | 101% | 97.9% | 75.3% | 94.4% | 87.1% | 108%
O=C1[C@H]2Cc3c([nH]c4ccccc34)[C@@H](c3ccc(Br)cc3)N2C(=O)CN1C1CCN(CC2CCCCC2)CC1 | -91.2% (active) | -71.1% (active) | -1.64% (active) | 4.34% (active) | -90.8% (active) | -52.3% (active) | -99.8% (active) | 42.3% | -87.1% (active) | -95.5% (active)
CCc1ccc(SC2c3ccc(N(CC)CC)cc3Oc3nc(N)c(C#N)c(N)c32)cc1 (stereo not given) | -88% (active) | -54.6% (active) | 12.7% | -95.1% (active) | -71.3% (active) | -74% (active) | -97% (active) | -32.7% (active) | -86.6% (active) | -18.7% (active)
N#Cc1c(-c2cccs2)cc(-c2cnccn2)nc1SCC(=O)c1ccc(F)cc1 | 100% | 105% | 58.5% | 97.7% | 104% | 87.2% | 96.4% | 81.1% | 85.4% | 100%
NC(N)=Nc1ccc(Oc2cccc(NC(N)=Nc3ccc(Cl)c(C(F)(F)F)c3)c2)cn1 | 85.8% | 28.9% | 69.3% | 16.6% | 25.6% | 13.4% | 31.9% | 40.2% | -59.8% (active) | 61.6%
CCN1CCN(Cc2ccc(C(=O)Nc3ccc(C)c(Oc4ccc(-c5[nH]nc6ncnc(N)c56)cc4)c3)cc2C(F)(F)F)CC1 | 68.6% | 17% | 95.8% | 101% | 89.4% | 70.7% | 76.1% | 89.1% | 57.2% | 75.4%
C#C[C@]1(O)CC[C@H]2[C@@H]3CC=C4c5sc(-c6cccc(O)c6)nc5CC[C@]4(C)[C@H]3CC[C@@]21C | -25.2% (active) | -13.7% (active) | -52.7% (active) | -19.8% (active) | -47.6% (active) | -54.7% (active) | -77.1% (active) | -61.3% (active) | -62.4% (active) | -68.8% (active)
CCCn1cnc2c(c1=N)C(c1ccc(Cl)cc1)c1sc3c(CC)cccc3c1O2 (stereo not given) | 17.6% | -5.38% (active) | -1.58% (active) | 23.1% | 14.3% | 3.88% (active) | 31% | 12.8% | 29.3% | 57.8%
Nc1ncc(-c2ccc3ncnc(Nc4cccc(Cl)c4F)c3c2)cn1 | 56.4% | 78.9% | 53.2% | 59.4% | 67.9% | 61% | 63.6% | 38.9% | 77.4% | 65.2%
N#Cc1cccc(CN2CCC3=C(C2)C(=O)N(Cc2ccc(Cl)cc2)C2=NCCCN23)c1 | 16.6% | 28% | 68% | 21.8% | 23.7% | 24% | 8.1% (active) | 25% | 43.8% | 44.8%

— PubChem BioAssay (NCI)
